This is a sample that favours compounds with a hit; in the whole collection about 1.5% have one here.
IDH1 R132H inh – human IDH1 R132H inhibition; O75874; IDH1-R132H enzyme, NADPH consumption, diaphorase/resazurin fluorescence; Potency, µM (highest dose often 76.6 µM), actives largely listed as inhibitors; 390,000 tested, 0.093% active; AID 602179; note: nearly all actives have a fitted effect of over 65% in size
Target sequence (O75874 whole entry R132H, stated change not applied): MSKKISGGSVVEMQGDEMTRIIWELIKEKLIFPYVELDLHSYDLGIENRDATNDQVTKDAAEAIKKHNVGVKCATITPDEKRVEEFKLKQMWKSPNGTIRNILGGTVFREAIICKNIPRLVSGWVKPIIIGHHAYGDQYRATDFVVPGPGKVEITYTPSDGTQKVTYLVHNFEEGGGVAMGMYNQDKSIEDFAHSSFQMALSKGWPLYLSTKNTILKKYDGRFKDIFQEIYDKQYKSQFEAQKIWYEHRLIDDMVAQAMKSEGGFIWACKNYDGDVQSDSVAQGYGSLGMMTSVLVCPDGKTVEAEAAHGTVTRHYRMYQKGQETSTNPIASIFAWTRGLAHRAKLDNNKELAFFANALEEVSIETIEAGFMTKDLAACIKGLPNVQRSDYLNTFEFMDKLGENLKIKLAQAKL
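IDH1-R132H (0.5 ug/mL) preincubated 30 min with compound, then NADPH (0.016 mM) and alpha-KG (2 mM) added; 80 min at RT, pH 7.5. Remaining NADPH coupled via diaphorase/resazurin to fluorescence (540/590 nm); concentration-response curves normalized to no-enzyme control.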
IL-2 act – IL-2 activation. IL-2 activation reporter assay, cell-based qHTS; stimulated with anti-CD3/CD4/CD28 beads; in transgenic mouse T cells. activation, % (series mostly up to about 46 µM). 360,000 tested, 0.065% active; in the data active = activation above about 50%; inconclusive = mostly about 30% to 49%
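EGFP and DsRed fluorescence is measured by plate cytometry in unstimulated transgenic mouse T cells exposed to compound for 60 minutes, then stimulated 18 hours at 37 degrees C with anti-CD3/anti-CD4 beads plus anti-CD28.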
gsp ag – activates gsp, the McCune-Albright syndrome mutation. 340,000 tested, 0.13% active. gsp mutant cells, cAMP HTRF, 30 min. Potency, µM (doses to about 76.9 µM), most hits filed as activators; active = well fitted activation curve with a large enough effect; inconclusive = small, poorly fitted or top-dose-only effect, or another doubt; inactive = no such curve, though single readings can be large or run the other way; cell line not stated here;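 note: phosphodiesterase inhibitor Ro 20-1724 added with compounds to block cAMP breakdown; nearly all actives have a fitted effect of over 60% in size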
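Cells in DMEM/10% FBS with G418 were pretreated with compounds in DMSO plus […] (300 uM stock) for 30 min at 37C. cAMP was measured by HTRF (cAMP-d2 plus anti-cAMP antibody-K) after 30 min at room temperature.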
BRCA1 expr act – increases BRCA1 expression | MCF7-BRCA1-FFLuc reporter, luminescence, 48 h; response scale: scaled: vehicle 0%, 10 µM genistein 100% | Potency, µM (top dose mostly 46.1 µM), actives largely listed as activators | 380,000 tested, 1.1% active; note: nearly all actives have a fitted effect of over 80% in size
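First, MCF7-BRCA1-FFLuc cells (2000/well) attach for 2 h; next, compounds are pin-added and incubated 48 h at 37 °C; finally, luciferase reagent is added and luminescence read after 15 min.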
gsp antagonist – gsp mutant antagonism. gsp-mutant cells, cAMP HTRF, 30 min. Potency, µM (series often up to 76.9 µM), usual class: inhibitors. 340,000 tested, 0.4% active. AID 624288; calls by dose curve; cell line not stated here;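 note: intracellular cAMP measured with PDE inhibitor Ro 20-1724 present during compound exposure; nearly all actives have a fitted effect of over 65% in size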
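Cells in G418 medium, seeded 16-24 h, 37C; buffer exchange to DPBS + 1 mM CaCl2, 0.5 mM MgCl2, 0.05% BSA; cpds in DMSO + […] (300 uM stock), 30 min 37C; HTRF cAMP detection.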
Hits are given with their value; - = inactive; ? = inconclusive; . = no result shown; [ ] = another dose, or the depositor's remark. Unless noted, calls come from the whole dose curve; as a rule, active = well fitted curve in the direction sought with a large enough effect; inconclusive = small, poorly fitted or top-dose-only effect, or another doubt; inactive = no such curve, though single readings can be large; an effect the other way counts as inactive or inconclusive.

SMILES | IDH1 R132H inh | IL-2 act | gsp ag | BRCA1 expr act | gsp antagonist
CCN(CC)C(=O)CSc1nnc2c3ccccc3n(C)c2n1 | - | - | 7.08µM | - | -
Cn1c(CN2CCCC2)nc2cc(NC(=O)Nc3ccccc3)ccc21 | - | - | - | 11µM | -
CN(C)c1ccc(/C=N/NC(=O)c2cnc3ccccc3c2)cc1 | - | 170 | - | - | -
COc1ccc(/C=C/C(=O)NC(=S)Nc2ccccn2)cc1 | - | - | - | 8.9µM | -
O=C(CCCOc1ccc(Cl)cc1Cl)Nc1ccccc1C(=O)O | - | - | - | 6.3µM | -
O=C(CC(c1cccs1)N1Cc2ccccc2C1=O)Nc1ccc(F)c(Cl)c1 (configuration not stated) | - | . | . | - | .
Cc1ccc(NC(=O)C(=O)NC2CCCCC2)cc1 | - | - | - | 1.3µM | -
COc1ccc(Nc2ncnc3ccccc23)cc1 | - | - | - | 7.9µM | -
O=C(Nc1ccc(Br)cc1)c1ccccc1Br | - | - | ? | 1.1µM | -
CCOc1ccc(/C=N/OCC(=O)Nc2ccc(OCc3ccccc3)cc2)cc1OC | - | - | -[15.4 µM] | 7.9µM | -
COc1ccc(OC)c(/C=C2\SC(=S)N(NS(=O)(=O)c3ccccc3)C2=O)c1 | - | - | ? | - | 18µM
CCc1ccc(-c2nc3c(=O)n(C)c(=O)nc-3n(CC)n2)cc1 | . | . | . | - | .
CC(=O)N1N=C(c2cccs2)CC1c1cc2cc(C)ccc2nc1Cl (configuration not stated) | - | - | - | - | 50.1µM
O=C(Nc1ccc2c(c1)oc1ccccc12)N1CCOCC1 | - | - | - | 6.3µM | -
Cc1ccc(F)cc1NC(=O)N1CCN(c2ccnc3cc(Cl)ccc23)CC1 | - | - | - | - | 35µM
CCOC(=O)NC(=O)/C(C#N)=N/Nc1ccc(F)cc1 | - | - | - | - | 25µM
O=C(Nc1ccccc1)N1CCOCC1 | - | - | - | - | -
O=C(NCc1ccc(Cl)c(Cl)c1)c1cc(C2CCCCN2C(=O)c2ccccc2)on1 (configuration not stated) | . | - | . | - | .
CCOC(=O)c1cnc(-n2nc(C)cc2C)nc1Nc1ccc(C)cc1 | - | - | - | - | -
CCOC(=O)c1snc(C(=O)NC2CCCCC2)c1N | - | - | - | 7.08µM | -
CCOc1ccc(-c2c(C#N)c(N)nc3sc(C(=O)c4ccccc4)c(N)c23)cc1 | - | 125 | - | - | ?
CC(C)(C)C(=O)Nc1nc2c(s1)CN(Cc1ccccc1)CC2 | - | - | -[15.4 µM] | 8.91µM | -
CCOc1ccc(/C=C/c2ccc3ccccc3[n+]2C)cc1OCC | . | . | . | - | .
CCOc1cccc(C2C=C(c3ccc4c(c3)OCO4)NC(c3ccc(Cl)cc3)N2)c1O (configuration not stated) | . | . | . | - | .
CNC(=O)c1ccc(-c2nc(-c3ccccc3)cs2)cc1 | - | - | - | 2.5µM | -
SMILES | IDH1 R132H inh | IL-2 act | gsp ag | BRCA1 expr act | gsp antagonist
COc1cc2c(NC3CCN(C)CC3)nc(N3CCCN(C)CC3)nc2cc1OCCCCCCN(C)C | . | . | . | - | .
CCOc1ccc(-c2nc(CSc3nnc(N)s3)cs2)cc1 | - | - | - | 4µM | -
COc1ccc2c(c1)CCc1sc(NC(=O)c3ccco3)nc1-2 | - | - | - | 10µM | ?
Cc1[nH]nc2c1C(c1ccc(F)cc1)C(C#N)=C(N)O2 (configuration not stated) | - | - | - | - | -
CC(=O)Nc1cccc(-c2nnc(-c3ccccc3)o2)c1 | - | - | - | 6.3µM | -
O=C(COC(=O)c1cc2ccccc2oc1=O)Nc1ccc(F)cc1F | - | - | - | 10µM | -
COc1ccc(NC(=O)c2ccc(-c3ccc([N+](=O)[O-])cc3)o2)cc1 | - | - | - | - | -
Fc1ccccc1CSc1nnc(-c2ccccc2)o1 | - | - | - | 4µM | -
O=C(NC(=S)Nc1ccc2c(c1)OCCO2)c1ccccc1 | - | - | - | ? | 32µM
C(=NOCc1ccccc1)c1ccncc1 | - | - | - | - | -
CCCCOCCCNC(=O)C[C@@H]1C[C@@]2(C(=O)OCC)CCC=C2N(Cc2ccccc2)C1=O | . | - | . | - | .
CC(C)c1noc(-c2ccccc2OCC(=O)Nc2cccc([N+](=O)[O-])c2)n1 | - | . | . | - | .
COC(=O)c1sc(NC(=O)c2cc(-c3ccccc3)nc3ccccc23)c(C#N)c1C | - | - | - | - | ?
CCc1ccc(NS(=O)(=O)c2ccc(NC(=O)N3CCCC3)cc2)cc1 | - | . | . | . | .
CN(C)C1(CNC(=O)COc2ccc([N+](=O)[O-])cc2)CCCCC1 | - | . | . | . | .
Cc1nc2cc(Nc3nnc(-c4ccccc4)c4ccccc34)ccc2n1C | - | - | - | 4.5µM | -
CC(C)n1c(/C=C/c2ccccc2)nc2ccccc21 | - | - | -[15.4 µM] | 2.2µM | -
CCN(CC)CCN(C(=O)c1ccc(C(=O)c2ccccc2)cc1)c1nc2c(OC)cccc2s1 | - | - | - | - | -
COc1cccc(C(=O)NC2=NCCS2)c1OC | - | - | - | 13µM | -
COc1cc2nc(N3CCCN(C)CC3)nc(NC3CCNCC3)c2cc1OC | . | . | . | - | .
COc1ccc(-c2nc(SCc3ccccc3)n(C(=O)c3ccco3)n2)cc1 | - | - | - | ? | -
CCCCN(CC(O)COc1cccc(C)c1)CC(O)COc1cccc(C)c1 (configuration not stated) | - | - | -[15.4 µM] | - | -
O=C(c1ccc(COc2ccc(Cl)cc2)cc1)N1CCCCC1 | - | - | - | 3.16µM | -
CCCCc1ccc(NC(=O)C2CCCO2)cc1 (configuration not stated) | - | - | - | 1.4µM | -
COc1ccc(-c2nnc(SCc3ccccc3F)o2)cc1 | - | - | - | ? | -
SMILES | IDH1 R132H inh | IL-2 act | gsp ag | BRCA1 expr act | gsp antagonist
Cc1nc2cccnc2n1C1CCN(S(=O)(=O)N(C)C)CC1 | - | . | . | . | .
O=C1OCc2ccc(NC(=O)c3c(F)cccc3Cl)cc21 | - | - | - | - | -
Cc1ccc(Cl)cc1N1CCN(C(=O)Cn2cnc3nc4c(cc3c2=O)CCCC4)CC1 | - | . | . | . | .
COc1ccc(-c2oc(=O)c3cc(OC)c(OC)cc3c2-c2ccc3c(c2)OCO3)cc1 | - | - | . | - | -
COc1ccccc1Nc1ccc(Nc2ccccc2OC)nn1 | - | - | - | 5.01µM | -
CCOC(=O)Cc1csc(NC(=O)COc2ccc(N(C)S(=O)(=O)c3cccs3)cc2)n1 | - | - | - | - | 35.5µM
Fc1ccc(NCc2ccccc2-c2nnc(-c3ccccc3Cl)o2)cc1Cl | - | . | . | . | .
COc1ccc(NC(=O)c2cnc(SC)nc2C)c(OC)c1 | - | - | - | - | -
CCOc1ccccc1N(C)S(=O)(=O)c1ccc2c(c1)CC(C)N2C(=O)C1CC1 (configuration not stated) | - | - | - | - | ?

Screening results (PubChem BioAssay)
